61 molecules from ChEMBL document CHEMBL3988442, “University of Dundee, Small-Polar-MMV Screening Library” (2021) can be followed below.

The whole screen tested about 69,000 compounds, of which about 950 (1.4%) showed an effect of 50% or more. The list comes from a sample in which strong results are over-represented; it also holds similar structures and randomly drawn compounds.

This assay has as its system Mycobacterium tuberculosis. Briefly: Cornell M. t heat shock assay. Also: in the data most compounds retested in dose-response had high values. The assay is classed as functional, organism-based. Also on record: dose or concentration left out as unconfirmed.
For the molecule `COc1cccc(CC(=O)N2CC[C@@H](OC)[C@@H]2Cc2cccnc2)c1.O=C(O)C(F)(F)F`, the “Percent Effect” value is 11.27%.

Consider `Cc1cc2nc(C(C)C)cc(NC(C)c3nncn3C)n2n1` (stereo unspecified), for which the “Percent Effect” value is on record as 6.767%.

On to `Fc1ccc(CN2C[C@@H]3OCCN(CC4CCCO4)[C@@H]3C2)cc1.O=C(O)C(F)(F)F.O=C(O)C(F)(F)F` (stereo partly specified), for which the “Percent Effect” value is given as -48.55%.

On to `Cl.O=C(c1cccnc1N1CCN(CCO)CC1)N1CCCC1`, for which the “Percent Effect” value was determined as 2.64%.

`CC(O)CNc1nc(-c2cccnc2)nc2c1CCC2` (stereo unspecified): the “Percent Effect” value was 6.387%.

`COc1cccc(CC2CCCN2Cc2nccn2C)c1` (stereo unspecified): the “Percent Effect” value is reported as 0.2214%.

Consider `O=C(NC1CC1)[C@H]1C[C@@H]2CCN(CCc3ccccc3)C[C@H]2O1.O=C(O)C(F)(F)F`, for which the “Percent Effect” value is -1.701%.

On to `Fc1ccccc1C(CNc1ccncn1)N1CCCC1` (stereo unspecified), for which the “Percent Effect” value is -9.26%.

Take `Cn1nccc1C(=O)N1CCC2(CC1)COC(COc1ccccn1)C2.O=C(O)C(F)(F)F` (stereo unspecified): the “Percent Effect” value was -4.012%.

For `CN(C)CCOCC1CN(Cc2ccoc2)Cc2nnn(C)c21.O=C(O)C(F)(F)F.O=C(O)C(F)(F)F` (stereo unspecified), the “Percent Effect” value is reported as -17.74%.

As for `COc1c(C)cnc(CN2CCCC2c2noc(C3CC3)n2)c1C` (stereo unspecified), the “Percent Effect” value was -0.8434%.

Turning to `Cn1ccc(NC(=O)CN2C[C@H]3CC[C@@H]2CN(Cc2ccccn2)C3)n1`, the “Percent Effect” value turned out to be -21.74%.

In the case of `CCCc1nc(NCCc2ccccc2)c2c(n1)c(C)nn2CC`, the “Percent Effect” value is 91.68%.

With `CCSCCNc1nc(-c2ccccn2)nc2c1c(C)nn2C`, the “Percent Effect” value turned out to be 102%.

`Cc1nc(C)n(CC2CCCN2Cc2ncc(C(C)(C)C)o2)n1` (stereo unspecified): the “Percent Effect” value is given as 8.269%.

As for `CC(Cn1cccn1)NCc1csc(COc2ccccc2)n1` (stereo unspecified), the “Percent Effect” value is on record as 96.83%.

`COc1ccc(OC)c(NC(=O)N2CCCC2c2ccco2)c1` (stereo unspecified): the “Percent Effect” value came out at 25.75%.

On to `CC(C)(C)CN1CC(O)CN(C(=O)c2cccc(C(F)(F)F)c2)CC1=O` (stereo unspecified), for which the “Percent Effect” value turned out to be 51.48%.

For `Cc1cc(NC(=O)C(C)N2CCCN(c3nccs3)CC2)on1` (stereo unspecified), the “Percent Effect” value came to 10.96%.

Turning to `Cc1ccc(CN2CCn3c(COc4cccnc4)cnc3C2C)o1.O=C(O)C(F)(F)F.O=C(O)C(F)(F)F` (stereo unspecified), the “Percent Effect” value is recorded as 17.82%.

For `CN1CCc2cc(C(=O)N(C)C)c(NCC3CC3)nc2CC1.O=C(O)C(F)(F)F.O=C(O)C(F)(F)F`, the “Percent Effect” value is reported as -30.07%.

`CC(C)N(C)Cc1nnc2n1CCCN(c1ncccn1)C2.O=C(O)C(F)(F)F`: the “Percent Effect” value is recorded as 11.35%.

Regarding `CC(=O)N1[C@H](CN(C)C)C[C@@H]2CN(C(=O)c3cncc(C)c3)CC[C@@H]21.O=C(O)C(F)(F)F.O=C(O)C(F)(F)F`, the “Percent Effect” value is listed as -6.193%.

Regarding `CN(C)Cc1cc(=O)n2c(n1)CN(CC1CC1)CCC2`, the “Percent Effect” value was found to be -15.16%.

Turning to `CC(O)CN1CCC(CNCc2c[nH]nc2C(C)(C)C)CC1` (stereo unspecified), the “Percent Effect” value was determined as 0.7064%.

With `COc1cccc(CN(C)Cc2ccccc2C#N)c1OC`, the “Percent Effect” value was -6.46%.

Take `Fc1ccc(CNCC2OCCc3cn(CC4CC4)nc32)cc1.O=C(O)C(F)(F)F.O=C(O)C(F)(F)F` (stereo unspecified): the “Percent Effect” value was 12.69%.

In the case of `Cc1ncsc1C(=O)NCCn1nc(C2CCNC2)c2cccnc21.Cl` (stereo unspecified), the “Percent Effect” value is reported as -3.491%.

`CC(C)N1CCCCC1c1nc(N(C)C)ncc1I.Cl` (stereo unspecified): the “Percent Effect” value is -21.57%.

`CCC(=O)N1C[C@@H]2CCN(c3cnccn3)C[C@@H]2C1.O=C(O)C(F)(F)F`: the “Percent Effect” value turned out to be -28.75%.

Regarding `CCSc1ccccc1C(=O)N(CCOC)Cc1ccoc1`, the “Percent Effect” value was -23.21%.

`CCN(Cc1c(F)cccc1Cl)c1cc(C2CCNCC2)nc(C)n1`: the “Percent Effect” value amounted to 69.57%.

Consider `Br.O=C(O)c1csc(NCCc2ccccc2)n1`, for which the “Percent Effect” value was 78.91%.

Regarding `CCC(=O)N1CCC2(CC1)C(=O)N(Cc1cccnc1)CCN2C.O=C(O)C(F)(F)F.O=C(O)C(F)(F)F`, the “Percent Effect” value is recorded as -1.837%.

As to `COCC1CC2(CCN(c3ccc(C)nn3)CC2)CN1C(C)C.O=C(O)C(F)(F)F` (stereo unspecified), the “Percent Effect” value was -4.94%.

Consider `Cc1cc(C)cc(Nc2nc(C)cc(=O)n2CC(=O)NC(C)C)c1`, for which the “Percent Effect” value amounted to 5.735%.

Turning to `CC(=O)c1ccc(NC(=O)c2ccc3c(c2)C2(CCCCC2)CN3)cc1.O=C(O)C(F)(F)F`, the “Percent Effect” value was 36.54%.

`O=C(O)C(F)(F)F.O=C1[C@H]2CN(Cc3nccs3)C[C@H]2CN1c1cncnc1`: the “Percent Effect” value is -2.915%.

As for `O=C(O)C(F)(F)F.O=C1Nc2ccccc2C12CCN(c1nccs1)CC2`, the “Percent Effect” value is -0.7259%.

With `Cc1nn(C)c(C)c1CCn1cncc1-c1ccc2c(c1)CC(C)N2C.Cl` (stereo unspecified), the “Percent Effect” value is listed as 15.02%.

For `Cc1nc2[nH]cnc(NCCN3CCOCC3)c-2n1`, the “Percent Effect” value is given as -1.565%.

Consider `Cc1ccc(CNC(=O)NCc2nccn2C)c(OC(C)(C)C)c1`, for which the “Percent Effect” value was 2.123%.

`COc1ccc(CN2CC[C@H]3[C@H]2CCN3C(=O)c2cnn(C)c2)cc1.O=C(O)C(F)(F)F`: the “Percent Effect” value was 1.435%.

Turning to `CC(C)C[C@H](N)c1nnc(SCC(N)=O)o1.Cl`, the “Percent Effect” value stood at -14.25%.

Consider `CCOc1ccnc(N2CCN(Cc3ncccc3C)CC2)n1`, for which the “Percent Effect” value was 17.62%.

In the case of `Cn1cc(CN2Cc3c(cnn3C)C(COCC3CC3)C2)cn1.O=C(O)C(F)(F)F.O=C(O)C(F)(F)F` (stereo unspecified), the “Percent Effect” value is recorded as -38.19%.

For `CN(C)CCN1CCCC12CCN(C(=O)c1ccncc1)CC2.O=C(O)C(F)(F)F.O=C(O)C(F)(F)F`, the “Percent Effect” value came to 6.106%.

For the molecule `CN(C)[C@@H]1CCN(C(=O)c2ccsc2)[C@H]1Cc1cccnc1.O=C(O)C(F)(F)F.O=C(O)C(F)(F)F`, the “Percent Effect” value is recorded as -16.81%.

With `Cn1c2ncccc2c(=O)n1CC(=O)NCCC1=CCCCC1`, the “Percent Effect” value was determined as -2.25%.

For `O=C(Nc1ccc(N2CCCC2)nc1)N1CCc2ccccc2C1`, the “Percent Effect” value was 58.68%.

In the case of `Cc1cccc(CN2CC3(CCN(C4CCOC4)CC3)OCC2=O)n1.O=C(O)C(F)(F)F.O=C(O)C(F)(F)F` (stereo unspecified), the “Percent Effect” value worked out at -30.47%.

With `Cc1cnccc1NC(=O)CCc1ccsc1`, the “Percent Effect” value is on record as -21.59%.

Take `Cn1cc(C(=O)NCc2cn3c(n2)CN(C2CCOCC2)CC3)cn1.O=C(O)C(F)(F)F`: the “Percent Effect” value is listed as -17.41%.

In the case of `COCC(=O)N1CCCCC1c1ccnc(Nc2cnccn2)n1` (stereo unspecified), the “Percent Effect” value is reported as -6.25%.

For `CC(=O)N1CC(=O)N(c2cnn(C)c2)CC12CCN(Cc1cccs1)C2.O=C(O)C(F)(F)F` (stereo unspecified), the “Percent Effect” value is -1.108%.

Take `O=C(NCCC1=CCCCC1)c1cc(-c2ccc(O)cc2)n[nH]1`: the “Percent Effect” value was 57.62%.

Turning to `CC(Cn1cccn1)NCc1nc(-c2ccccn2)no1` (stereo unspecified), the “Percent Effect” value was -7.12%.

On to `CO[C@@H]1CC[C@H]2[C@H]1OCCN2CC1CC1.O=C(O)C(F)(F)F`, for which the “Percent Effect” value was -34.92%.

As for `CNC(=O)[C@@H]1[C@@H](OC(=O)Nc2ccccc2)C(=O)N(C)C12CCNCC2`, the “Percent Effect” value was determined as 60.88%.

As for `c1csc(C2(NCc3csc(C4CC4)n3)CCCC2)n1`, the “Percent Effect” value was determined as 66.7%.

Take `CNC(=O)c1cc2c(nc1NCC1CC1)CCN(CC1CC1)CC2.O=C(O)C(F)(F)F.O=C(O)C(F)(F)F`: the “Percent Effect” value is recorded as -24.38%.
